Experiment [1] can be described thus: qHTS assay for small molecule agonists of the p53 signaling pathway (AID 651631; calls by dose curve; further: nearly all actives have a fitted effect of over 15% in size; further: potency means the concentration at half of the fitted maximal effect). The method in brief: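 Readout was fluorescence from the LiveBLAzer FRET substrate, applied for 2 h at room temperature after 16 h compound exposure at 37 °C. Cells were the p53RE-bla HCT-116 line, with beta-lactamase driven by p53 response elements.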
Experiment [2] is described as follows: qHTS assay for small molecule agonists of the p53 signaling pathway - cell viability (AID 651633; calls by dose curve; further: series mostly up to about 83 µM; nearly all actives have a fitted effect of over 30% in size). The method in brief:
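p53RE-bla cells were treated with compound for 16 hours at 37 C. Cytotoxicity was then measured as CellTiter-Glo luminescence after 30 min at room temperature.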
In general terms: qHTS replaces the single test concentration by a dilution series.

A short description of experiment [3]: qHTS assay for small molecules that induce genotoxicity in human embryonic kidney cells expressing luciferase-tagged ATAD5 - cell viability (AID 651634; calls by dose curve; further: nearly all actives have a fitted effect of over 25% in size). The method in brief:
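Quantitative high-throughput format. HEK293T cells expressing ATAD5 fused to luciferase were plated at 2,000 cells/well and treated 15.5 hr with compound versus DMSO. Viability was determined by fluorescent live-cell protease substrate, 30 min at 37C.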

The nature of experiment [4]: qHTS assay for small molecule disruptors of the mitochondrial membrane potential - cell viability (AID 720634; calls by dose curve;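 further: human HepG2 liver cancer cells; series mostly up to about 83 µM; nearly all actives have a fitted effect of over 20% in size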). An outline of the steps:
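Same-well counter-screen: following the MMP dye addition, CellTiter-Glo was added to 1 hr compound-treated HepG2 cells and luminescence read after 30 min at room temperature.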

The nature of experiment [5]: qHTS assay to test for compound auto fluorescence at 535 nm (green) in HepG2 cells (AID 720675).
A short description of experiment [6]: qHTS assay to test for compound auto fluorescence at 460 nm (blue) in HEK293 cells (AID 720678). The method in brief:
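Intrinsic compound fluorescence is recorded in live HEK293 cultures after overnight incubation at 37C, 5% CO2, using excitation 405 nm and emission 460 nm. Values are referenced to triamterene.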

A short description of experiment [7]: qHTS assay to test for compound auto fluorescence at 590 nm (red) in HEK293 cells (AID 720679). The method in brief:
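Red autofluorescence, HEK293 cells: 2,000 cells/well; attach 4-5 hr 37C; add 23 nL cpd or DMSO; incubate o/n 37C 5% CO2; read Ex540/Em590; Rose Bengal sodium reference.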

Experiment [8] in a line: qHTS assay for small molecules that induce genotoxicity in human embryonic kidney cells expressing luciferase-tagged ATAD5 (AID 651632). Further: nearly all actives have a fitted effect of over 15% in size. The method in brief:
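Test compounds were delivered by pin tool onto HEK293T reporter cells (2,000/well) expressing ATAD5 fused to luciferase. After 16 hr at 37C, 5% CO2, Amplite was added for 30 min at room temperature and luminescence was measured.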

Experiment [9] is described as follows: qHTS assay to test for compound auto fluorescence at 590 nm (red) in HepG2 cells (AID 720674). The method in brief:
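HepG2 cells, 2,000 per well in MEM with 10% FBS, attached overnight at 37 C, then got 23 nL compound or DMSO. After 1 hr at 37 C, 5% CO2, red fluorescence was read at 540/590 nm against Rose Bengal sodium as reference.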

Experiment [10] can be described thus: qHTS assay for small molecule disruptors of the mitochondrial membrane potential (AID 720635). Further: potency means the concentration at half of the fitted maximal effect. An outline of the steps:
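HepG2 cells exposed to compound 1 hr at 37C, then Mito-MPS dye 30 min. Ratio read of aggregate (540/590 nm) versus monomer (490/535 nm) fluorescence.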

A number with no mark means an inactive call. Records with an inconclusive call do not appear. Activity calls are given as the source filed them. Unless noted, the call rests on the fitted dose curve; in most records, active means well fitted curve in the direction sought with a large enough effect in the repeat runs; inconclusive means weak or mixed curves; inactive means no such curve, though single readings can be large; an effect the other way counts as inactive or inconclusive.
On the % scale 0 is the no-effect control and ±100 the full control effect.

Turning to `Nc1ccccn1`, the Potency entry in experiment [1], in experiment [2] and in [3] was “inactive” in each case. Also, the molecule was called inactive in experiment [4], in experiment [5], in experiment [6] and in experiment [7].

For `Nc1ccn([C@@H]2O[C@H](CO)[C@@H](O)C2(F)F)c(=O)n1`, the Potency in experiment [1] is 0.106 µM (active). For the same molecule, the Potency entry in experiment [8] and in [3] was “inactive” each time. The call in experiment [4], in experiment [5], in experiment [6] and in experiment [7] was inactive.

Regarding `CCCCCCCC1CCCC1=O` (configuration not stated), the Potency result in [1], in experiment [8] and in experiment [3] was “inactive” each time. Besides, the call in [4], in experiment [9], in experiment [5], in [6] and in experiment [7] was inactive.

As to `CC(=O)N1C[C@H](O)C[C@H]1C(=O)O`, the Potency result in experiment [1], in experiment [8], in experiment [3] and in experiment [10] was “inactive” throughout. Further, the result in experiment [4], in [5], in experiment [6] and in [7] was inactive.

On to `CCC(=O)OCc1ccccc1`, for which the Potency entry in [1], in [8] and in experiment [3] was “inactive” each time. Moreover, the molecule was classed as inactive in experiment [4], in experiment [9], in experiment [5], in experiment [6] and in [7].

Turning to `CC1=CCC(O)(C(C)C)CC1` (configuration not stated), the Potency result in experiment [1], in [8] and in [3] was “inactive” each time. The molecule was called inactive in [4], in [9], in experiment [5], in experiment [6] and in [7].

For the molecule `CN(C)CCCN(C)CCCN(C)C`, the Potency result in [1], in experiment [8] and in experiment [3] was “inactive” each time. Besides, the call in experiment [4], in [9], in [5], in experiment [6] and in experiment [7] was inactive.

Regarding `CCC(C)(CN(C)C)OC(=O)c1ccccc1` (configuration not stated), the Potency result in experiment [1], in [2], in [3] and in experiment [10] was “inactive” in each case. Besides, the molecule was classed as inactive in experiment [4]. Besides, in experiment [9], the fluorescence, relative to Rose Bengal was -0.657% [at 18.6 µM]. The fluorescence, % of fluorescein control in experiment [5] is -0.164% [at 18.6 µM]. For the same molecule, the fluorescence, % of triamterene in [6] is 0.148% [at 18.6 µM]. Also, the fluorescence, % of fluorescent control in experiment [7] is 0.273% [at 18.6 µM].

For the molecule `CC(COc1ccccc1)NN` (configuration not stated), the Potency result in experiment [1], in experiment [8], in experiment [3] and in experiment [10] was “inactive” each time. The result in experiment [4], in [9], in [5], in [6] and in experiment [7] was inactive.

Regarding `CC(C)COC(=O)c1ccc(N)cc1`, the Potency result in [1], in experiment [2] and in experiment [3] was “inactive” each time. Besides, the result in [4], in experiment [9], in [5], in experiment [6] and in experiment [7] was inactive.

Take `CCCCCCCCCCCCSC`: the Potency result in experiment [1], in [8] and in experiment [3] was “inactive” in each case. For the same molecule, the molecule was called inactive in experiment [9], in [5], in [6] and in [7].

With `O=C1NC(=O)C2CC=CCC12` (configuration not stated), the Potency entry in experiment [1], in experiment [2] and in experiment [3] was “inactive” in each case. Moreover, the molecule was called inactive in [4], in experiment [9], in experiment [5], in experiment [6] and in [7].

On to `O=C(O)c1cc(C(=O)O)cc(C(=O)O)c1`, for which the Potency result in experiment [1], in [8], in experiment [3] and in experiment [10] was “inactive” throughout. Moreover, the molecule was called inactive in [9], in experiment [5], in [6] and in experiment [7].

Regarding `COc1ccc2cc1Oc1cc3c(cc1OC)CC[N+](C)(C)[C@H]3Cc1ccc(cc1)Oc1c(OC)c(OC)cc3c1[C@@H](C2)[N+](C)(C)CC3`, the Potency entry in experiment [1], in experiment [8] and in [3] was “inactive” in each case. In addition, the result in experiment [4], in [9], in experiment [5], in experiment [6] and in [7] was inactive.

Regarding `CC(C)(C#N)Nc1nc(Cl)nc(NC2CC2)n1`, the Potency entry in experiment [1], in [8], in experiment [3] and in [10] was “inactive” each time. Also, the molecule was classed as inactive in experiment [9], in experiment [5], in experiment [6] and in experiment [7].

Consider `CC(N)C12CC3CC(CC(C3)C1)C2` (configuration not stated), for which the Potency entry in experiment [1], in experiment [8] and in [3] was “inactive” each time. Also, the molecule was classed as inactive in experiment [4], in [9], in experiment [5], in experiment [6] and in experiment [7].

With `NC(=O)N1c2ccccc2CC(=O)c2ccccc21`, the Potency entry in [1], in experiment [8] and in experiment [3] was “inactive” throughout. Further, the molecule was classed as inactive in experiment [4], in [9], in [5], in [6] and in [7].

Take `O=C(O)CNC(=O)c1ccc(CO)o1`: the Potency entry in experiment [1], in experiment [8] and in experiment [3] was “inactive” throughout. For the same molecule, the call in experiment [4], in experiment [9], in experiment [5], in experiment [6] and in experiment [7] was inactive.

Turning to `CC(C)(C)C(=O)Oc1ccc(S(=O)(=O)Nc2ccccc2C(=O)NCC(=O)O)cc1`, the Potency entry in experiment [1], in experiment [8], in experiment [3] and in [10] was “inactive” each time. The molecule was called inactive in experiment [9], in [5], in [6] and in experiment [7].

On to `CCCCCCCCN1CCCC1=O`, for which the Potency result in experiment [1], in experiment [8] and in experiment [3] was “inactive” throughout. Moreover, the call in [4], in experiment [5], in [6] and in experiment [7] was inactive.

As for `NO`, the Potency entry in experiment [1], in [2] and in experiment [3] was “inactive” each time. The call in [4], in [9], in experiment [5], in experiment [6] and in [7] was inactive.

For `CN(C)CCN(C)CCN(C)C`, the Potency result in experiment [1], in [8] and in [3] was “inactive” in each case. Also, the call in experiment [4], in experiment [9], in experiment [5], in experiment [6] and in experiment [7] was inactive.

Take `CC(CO)(CO)[N+](=O)[O-]`: the Potency result in experiment [8], in experiment [2] and in experiment [3] was “inactive” in each case. Moreover, the call in experiment [4], in experiment [9], in [5], in [6] and in experiment [7] was inactive.

For the molecule `Cc1ccc(-c2ncc(Cl)cc2-c2ccc(S(C)(=O)=O)cc2)cn1`, the Potency entry in experiment [8], in [2], in experiment [3] and in experiment [10] was “inactive” each time. In addition, the molecule was classed as inactive in experiment [4], in experiment [5], in experiment [6] and in experiment [7].

Regarding `CCCCCCC#CC(=O)OC`, the Potency result in experiment [8], in [2] and in experiment [3] was “inactive” each time. The result in [4], in [9], in [5], in [6] and in experiment [7] was inactive.

For the molecule `N[C@H](C(=O)O)[C@@H](O)c1ccc(O)c(O)c1`, the Potency entry in [8], in experiment [2] and in experiment [3] was “inactive” each time. The outcome in [4], in experiment [9], in [5], in experiment [6] and in [7] was inactive. The Potency in [10] was 26.6 µM (active).

For the origin of these results see PubChem BioAssay (Tox21).
